From PubChem BioAssay
Rows were chosen to be rich in hits. Some 19% of all compounds tested hit in one or more screens of this group.
DT40 TDP1 no CPT = qHTS for Inhibitors of human tyrosyl-DNA phosphodiesterase 1 (TDP1): qHTS in cells in absence of CPT. DT40 Tdp1-/- hTDP1 cells, no CPT, ATP luminescence, 48 h. Potency, µM (top dose mostly 46.2 µM), most hits filed as inhibitors. 15% of 420,000 active. AID 686978, 2013; note: nearly all actives have a fitted effect of over 55% in size
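A cellular qHTS used chicken DT40 cells lacking endogenous Tdp1 but carrying stably transfected human TDP1. Compounds were applied without camptothecin, and cell growth kinetics were judged by ATP-dependent luminescence after ≥48 hr.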
IL1B secr inh = blocks inflammasome-driven IL-1 beta release; THP-1 LPS/ATP IL-1B secretion, AlphaLISA, 16 h; active compounds read low; activity change, % at 57.5 µM; 4.7% of 360,000 active; AID 743279; in the data active = activity change below about -50%; inconclusive = mostly about -30% to -49%
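Secreted IL-1B measured by AlphaLISA bead assay after 16 h compound exposure of THP-1 cells; compounds (final up to 57.5 uM) added 1 h before LPS (250 ng/mL) and ATP (1.25 mM) stimulation; lower signal means less secretion.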
DT40 TDP1 CPT = DT40-hTDP1 cell growth loss with CPT | chicken DT40 Tdp1-/-;hTDP1 cells + 20 nM CPT, ATP luminescence, 48 h | Potency, µM (top dose mostly 46.2 µM), actives largely listed as inhibitors | 12% of 420,000 active | AID 686979; note: nearly all actives have a fitted effect of over 55% in size
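Chicken DT40 Tdp1-/- cells stably complemented with human TDP1 were seeded at 400 cells/well in medium containing 20 nM camptothecin, exposed to pin-transferred compounds, and grown at 37 °C for at least 48 hr. Viability was read as ATP luminescence.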
HT1080 IDH1KD tx = kills HT-1080 cells with IDH1 knockdown | Potency, µM (titrated, usually from 46.1 µM), actives largely listed as cytotoxic | 2% of 360,000 active | HT-1080 IDH1 knockdown viability, ATP luminescence, 48 h
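Cytotoxicity counter-line: IDH1KD HT-1080, 48 h, CellTiter-Glo. Curves classed by r2, magnitude and activity.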
HT1080NT lethal = kills 2HG-producing HT-1080-NT fibrosarcoma cells; HT-1080-NT fibrosarcoma viability, CellTiter-Glo ATP luminescence, 48 h; Potency, µM (titrated, usually from 46.1 µM), hits mostly cytotoxic; 1.6% of 360,000 active;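 note: NT is the 2HG producing partner of a matched IDH1 knockdown line; nearly all actives have a fitted effect of over 55% in size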
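HT-1080-NT; 750 cells/well; 5% FBS RPMI; 48 h compound, 37 degrees C; CellTiter-Glo luminescence; curve fitting and curve-class assignment.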
A number is an active result; n = inactive; u = inconclusive; x = no result shown; [ ] = remark or other dose. Unless noted, calls come from the whole dose curve; as a rule, active = well fitted curve in the direction sought with a large enough effect; inconclusive = small, poorly fitted or top-dose-only effect, or another doubt; inactive = no such curve, though single readings can be large; an effect the other way counts as inactive or inconclusive.

SMILES | DT40 TDP1 no CPT | IL1B secr inh | DT40 TDP1 CPT | HT1080 IDH1KD tx | HT1080NT lethal
N#Cc1ccsc1NC(=O)CCN1CCN(C(c2ccccc2)c2ccccc2)CC1 | 26µM | n | 29µM | n | n
CCOc1ccc(S(=O)(=O)N2CCCCC2)cc1NC(=O)C1CCCC1 | u | n | n | n | n
COC1=C[C@@H](C)C2CC3OC(=O)C[C@H]4C(C)=C(OC)C(=O)C([C@@]2(C)C1=O)[C@@]34C (stereo partly specified) | n[9.04 µM] | x | n[9.04 µM] | x | x
Cc1ccc(C)c(N2CCN(CCCNC(=O)Cn3c(-c4cccs4)cc4ccccc43)CC2)c1 | 2.9µM | x | 5.2µM | x | x
Cc1ccc(S(=O)(=O)N2CCC(C(=O)N[C@@H](C)C(=O)NC3CCCCC3)CC2)cc1 | n | n | n | n | n
COc1ccc2c(CC(=O)Nc3ccc(C)cc3)coc2c1 | n | x | u | x | x
O=C(Nc1ccncc1)c1cncc(Br)c1 | n | n | n | n | n
CCN1C(=O)/C(=C2\C=Cc3ccccc3N2CC)SC1=S | 18.4µM | n | 14.6µM | n | n
CCOC(=O)N1CCN(C(=O)CSc2nnc(-c3cccc(OC)c3)o2)CC1 | 23.1µM | n | 16.4µM | n | n
COc1ccc(Cl)cc1S(=O)(=O)N1CCCC(C(=O)N2CCOCC2)C1 (stereo unspecified) | n | n | n | n | n
CC(C)(Oc1ccc(Cl)cc1)C(=O)Nc1nnc2n1CCS2 | 18µM | x | u | x | x
O=C(Cn1nnc2ccccc2c1=O)Nc1cccc(S(=O)(=O)N2CCOCC2)c1 | n | n | n | n | n
CCO[C@@H]1OC(C(=O)N2CCN(Cc3ccc4c(c3)OCO4)CC2)=C[C@H](c2csc3ccccc23)[C@H]1CCCO | 23µM | u | n | u | n
Cc1ccc(NC(=O)c2nc(S(=O)(=O)Cc3ccccc3F)ncc2Cl)cc1C | 2µM | x | 0.891µM | x | x
O=C(Cn1cnc2sc(-c3ccccc3)cc2c1=O)NCCc1ccccc1 | u | n | u | n | n
CCc1ccc2nc(/N=C(\N)NC(=O)c3ccccc3)nc(C)c2c1 | 16µM | n | u | n | n
COc1ccccc1NC(=O)Nc1cccc(NC(C)=O)c1 | n | n | n | n | n
O=C(/C=C/c1ccccc1)c1ccc2c3c(cccc13)CC2 | u | -99 | u | u | u
COCCCN1C(=O)c2[nH]nc(-c3ccccc3O)c2C1c1cccc(Cl)c1 (stereo unspecified) | 2.9µM | n | 21µM | u | 26µM
Cc1ccc(OCCN2C(=O)C(=O)c3cc(C)ccc32)cc1 | u | n | 0.92µM | u | n
O=C(NCc1ccccc1)C1c2ccccc2OCC(=O)N1CCc1c[nH]c2ccccc12 (stereo unspecified) | u | n | n | n | n
Cc1[nH]c2ccc3c(ncn3CCC#N)c2c1C | n | n | n | n | n
CCN1CCN(c2cc(C)c3cc(NC(=O)Cc4ccccc4OC)ccc3n2)CC1 | n | n | n | n | n
CCOC(=O)C(C(=O)OCC)c1c([N+](=O)[O-])c(=O)n2c3c(cccc13)CCC2 | 21µM | n | u | n | n
O=S(=O)(c1ccccc1)[C@@]1(c2ccccc2)C[C@@H]2ON=C(c3cccc(Br)c3)[C@@H]2C1 | 3.7µM | n | 4.6µM | n | n
SMILES | DT40 TDP1 no CPT | IL1B secr inh | DT40 TDP1 CPT | HT1080 IDH1KD tx | HT1080NT lethal
CC(=O)Nc1ccc(NC(=O)c2c(C)noc2C)cc1 | n | n | n | n | n
Cc1cccc(C)c1NC(=O)c1cccc2c1C(=O)N(C1CCCCC1)C2 | 16.4µM | -61.6 | 7.31µM | u | n
CCNC(=O)Nc1ccc2c(c1)c(=O)n(C)n2CC=C(C)C | n | n | n | n | n
COc1cccc(C(=O)Nc2nc(-c3ccncc3)cs2)c1 | u | n | n | n | n
O=C(NCCCc1ccccc1)c1cccc(NC(=O)C2CCCC2)c1 | n | n | n | n | n
COc1ccc(-c2ccc3ccccc3n2)cc1OC | u | n | n | n | n
CN(CCCNC(=O)c1cccn2c(=O)c3ccccc3nc12)Cc1ccccc1 | u | u | 22µM | 20µM | u
NC(Cc1ccc(F)cc1)c1csc(Nc2ccc(C(=O)NCCCO)cn2)n1 (stereo unspecified) | u | n | u | n | n
COc1cccc(-c2cc3c(c(OC)c2)OCCN(Cc2cccn2-c2ccccn2)C3)c1 | n | x | n[9.04 µM] | x | x
COc1ccc(OCc2cc(C(=O)NCC(C)Oc3cccnc3)no2)c(Cl)c1 (stereo unspecified) | u | n | u | n | n
O=C(/C=C/c1ccco1)Nc1cccc(C(=O)Nc2ccccc2C(=O)O)c1 | n | n | n | n | n
CCc1nc(N2CCN(C(=O)c3ccco3)CC2)c2c3c(sc2n1)CCCC3 | u | n | u | n | n
S=C1NCN(Cc2ccco2)CN1CCc1ccccc1 | u | n | u | n | n
O=C(NCc1ccco1)Nc1ccc(Br)cc1 | u | n | n | n | n
COC(=O)N1CCC[C@@]2(CCN(C(=O)Nc3cccc(C#N)c3)C2)C1 | 0.0461µM | x | u | x | x
CCOc1ccccc1NC(=O)CCc1c(C)nc2c(c(C)nn2-c2ccccc2)c1C | 16µM | x | 16µM | x | x
COc1cc(C(=O)Oc2ccccc2OC(=O)c2cc(OC)c(OC)c(OC)c2)cc(OC)c1OC | n | n | n | n | n
CCC(Sc1nc(C)cc(=O)[nH]1)C(=O)Nc1sc2c(c1C#N)CCCC2 (stereo unspecified) | 16.4µM | n | 16.4µM | n | n
COc1cccc(NC(=O)c2cc3c(=O)n4ccccc4nc3n(CC(C)C)c2=N)c1 | 5.8µM | n | 6.5µM | n | n
O=C(NCC(=O)N1CCOCC1)OCc1ccccc1 | n | n | n | n | n
Cc1c(C(=S)Nc2ccccc2)cnn1-c1ccccc1 | n | n | 21µM | n | n
O=C(Nc1nnc(-c2ccco2)s1)C1CCCCC1 | n | n | n | n | n
COc1cc(C(CC(=O)N2CCCC2)c2c(OC)cc(OC)c3c(-c4ccccc4)cc(=O)oc23)cc(OC)c1OC (stereo unspecified) | u | u | u | n | n
CC(C)(C)OC(=O)N(CCc1ccccc1)Cc1cccc(OCc2cccc(NC(=O)C3CCCC3)c2)c1 | u | n | u | n | n
CC(=O)c1ccc(N2CCN(C(=O)Nc3ccc(C)cc3)CC2)cc1 | u | n | u | n | n
Cc1cc2c(cc1S(=O)(=O)N1CCN(c3cccc(C(F)(F)F)c3)CC1)OCC(=O)N2 | u | n | 18µM | n | n
COc1cc(/C=N/NC(=O)c2cccnc2)ccc1OS(=O)(=O)c1ccc(F)cc1 | 20.6µM | n | u | n | n
CCc1nc(SCC(=O)Nc2cc(C)ccc2OC)c2c(C)c(C)sc2n1 | 15µM | n | n | n | n
